# From PubChem BioAssay
# Calls of active or inactive are those of the source.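 The calls were made as follows: active = signal rise over 3 SD above mean of control wells given weak agonist, in both repeats and first screen; inactive = the rest.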
# Test system: TRPC4 (mouse), co-expressed with 5HT1a in HEK293
# Assay: enhancement of serotonin-evoked TRPC4 response – cell-based, second counter screen, HEK293 TRPC4/5HT1a, Fluo-4, counter-screen for TRPC4 potentiator project, confirmation (AID 434979)
# Settings: Fluo-4 calcium flux, at 10 µM, serotonin added at its EC20 dose; stronger effect = higher value
SMILES,potentiation,outcome
O=C1/C(=C\c2cc(Cl)c(O)c(Cl)c2)SC(=S)N1Cc1ccccc1,27.4% (active),–
COc1ccc(C(=O)NC(=S)NNC(=O)c2c(-c3ccccc3)noc2C)cc1,–,inactive
O=C(c1sc2ccccc2c1Cl)N(Cc1ccco1)C1CCS(=O)(=O)C1 (stereo not given),–,inactive
Cc1cc(-c2ccc(C)c(S(=O)(=O)NCCCN(Cc3ccccc3)C(C)C)c2)on1,–,inactive
CCc1nc(NCCc2ccccn2)c2nnn(Cc3ccccc3F)c2n1,–,inactive
CN(C)CCCN(C(=O)c1ccc(S(=O)(=O)N2CCCc3ccccc32)cc1)c1nc2ccc(F)cc2s1,–,inactive
CSCCC(NS(=O)(=O)c1ccc2c(c1)c(=O)n(C)c(=O)n2C)C(=O)NC1CCN(Cc2ccccc2)CC1 (stereo not given),–,inactive
CCC1(c2ccc(F)cc2)NC(=O)N(CC(=O)c2cc(C)n(C3CC3)c2C)C1=O (stereo not given),24.5% (active),–
CN(C)CCCN(C(=O)c1ccc(C(=O)c2ccccc2)cc1)c1nc2ccc(F)cc2s1,–,inactive
Cc1ccc(-n2cc(CNCC3CC(=O)N(C4CC4)C3)c(-c3cccc(C)c3)n2)cc1 (stereo not given),–,inactive
CC1CCCN(CCCNC(=O)c2ccc3c(c2)N(Cc2ccccc2F)C(=O)c2ccccc2S3(=O)=O)C1 (stereo not given),–,inactive
Cc1nc(/N=C(\N)NC(=O)NC2CCCCC2)nc2ccccc12,–,inactive
COc1ccc(C(CNC(=O)c2cccc(NS(=O)(=O)c3ccc(C)c(F)c3)c2)N(C)C)cc1 (stereo not given),–,inactive
CCN1CCN(c2ccc(S(=O)(=O)N3CCCCC3)cc2NC(=O)COc2ccccc2)CC1,–,inactive
CCCN(CCC)CCCNC(=O)C1CCN(S(=O)(=O)c2cccc3nsnc23)CC1,–,inactive
c1ccc(Nc2nc(Nc3ccccc3)nc(N3CCNCC3)n2)cc1,–,inactive
CN(C)C(CNc1ncnc2sc3c(c12)CCCC3)c1ccco1 (stereo not given),–,inactive
CC(=O)Nc1ccc(CN2CCCC(C(=O)c3cccc(C(F)(F)F)c3)C2)cc1 (stereo not given),–,inactive
NCCCn1c(C(=O)c2cc(Cl)c(N)c(Cl)c2)c2ccccc2[n+]1[O-],–,inactive
CCN1CCN(c2c(Cl)cccc2NC(=O)c2ccc3nsnc3c2)CC1,–,inactive

SMILES,potentiation,outcome
COc1ccc(-c2cc(C(=O)NCC(c3ccccc3)N(C)C)c3ccccc3n2)cc1OC (stereo not given),–,inactive
O=C(c1sc2ccccc2c1Cl)N(Cc1cccs1)C1CCS(=O)(=O)C1 (stereo not given),–,inactive
O=S(=O)(c1ccccc1)c1nnn2c1nc(NC1CCN(Cc3ccccc3)CC1)c1cc(Cl)ccc12,–,inactive
CCCc1c(O)nc(SCCN(CCC)CCC)[nH]c1=O,23.3% (active),–
O=C(CCc1ccccc1)NNC(=S)NC(=O)c1ccc(Cl)cc1,–,inactive
CCCCN(C)CCCNC(=O)CN1N=C(c2ccc(Cl)cc2)CCC1=O,21.3% (active),–
CC1(C)CC(=O)c2cc(C(=O)NCc3ccco3)c(=O)n(-c3ccc(Cl)cc3)c2C1,–,inactive
CCOC(=O)C1CCCN(C(c2ccccn2)c2c(C)[nH]c3ccccc23)C1 (stereo not given),–,inactive
O=C(Nc1nnc(-c2ccccc2Cl)o1)c1nc2ccccc2s1,–,inactive
CCCCC(c1nnnn1CC1CCCO1)N1CCN(c2nc3ccccc3s2)CC1 (stereo not given),–,inactive
c1ccc2c(c1)CCN(c1ncnc3c1[nH]c1ccccc13)C2,–,inactive
COc1ccc(C(CNCC(=O)Nc2ccccc2F)N(C)C)cc1 (stereo not given),–,inactive
O=S(=O)(c1ccc(Cl)cc1)N1CCN2CCCC2C1 (stereo not given),25.7% (active),–
COc1cc(OC)c(CN2CCC(Cc3ccccc3)CC2)cc1Br,–,inactive
CCOC(=O)C1(CCOc2ccccc2)CCN(Cc2ccc(NC(C)=O)cc2)CC1,–,inactive
O=C(C1CCCN(Cc2ccccc2)C1)N1CCc2ccccc2C1 (stereo not given),–,inactive
Cc1csc2c(N3CCN(C(=S)Nc4ccc(F)cc4F)CC3)ncnc12,–,inactive
Cc1ccc(C2(O)CN(c3ccccc3C)C3=[N+]2CCS3)cc1 (stereo not given),–,inactive
CCn1cc(CN2CCCC(C(=O)Nc3ccc(-c4nc5ccccc5[nH]4)cc3)C2)c(C)n1 (stereo not given),–,inactive
CN(C)C(CNC(=S)Nc1cccc(Cl)c1)c1cccnc1 (stereo not given),–,inactive
